In PubChem BioAssay AID995 (National Center for Advancing Translational Sciences (NCATS), 2007):
In all, about 72,000 compounds went through this assay and about 710 (0.99%) were called active. Another 7% or so got no clear call; they are omitted. Calls come from the whole dose curve; as a rule, active = well fitted inhibition curve with a large enough effect; inconclusive = small, poorly fitted or top-dose-only effect; inactive = no such curve, though single readings can be large or run the other way. This excerpt belongs to a sample that is enriched for actives.

experiment: qHTS Assay for Inhibitors of the ERK Signaling Pathway using a Homogeneous Screening Assay; conditions: HEK293-V1b, vasopressin-stimulated pERK AlphaScreen; series mostly up to 57.5 µM; activity, negative = inhibition: at the top concentration; note: nearly all actives have a fitted effect of over 55% in size
In short: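 V1b-HEK293 cells; cpd 30 min 37C; 25 nM vasopressin 5 min; lyse 10 min; AlphaScreen beads 5 hr RT. Normalized to DMSO basal and 25 nM vasopressin; AC50 by Hill fit.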
% is set by controls: 0 for no effect and ±100 for the full control effect; potency is the fitted concentration of half-maximal effect.

| SMILES | activity, negative = inhibition | Potency |
| --- | --- | --- |
| Nc1nc(N)c2[nH]c(CNc3ccc(C(=O)O)cc3)nc2n1 | -2.04% [at 11.5 µM] (inactive) | – |
| Cc1c(O)cc(O)c2c(=O)c(-c3ccc(O)cc3)coc12 | 10.2% (inactive) | – |
| COc1ccc(CCC(=O)c2c(O)cc(OC3OC(CO)C(O)C(O)C3O[C@@H]3OC(C)C(O)C(O)C3O)cc2O)cc1O (some centres not stated) | 5.82% (inactive) | – |
| NCCNCC1CCNCC1 | -16% [at 11.5 µM] (inactive) | – |
| COC(=O)c1ccc(C23CC4(C2)[C@H](CN(Cc2cccnc2)[C@@H]4c2ccccc2)C3c2ccc(Cl)nc2)cc1 (some centres not stated) | -2.78% (inactive) | – |
| C=CCn1c(SCC(=O)Nc2nc3ccccc3s2)nnc1-c1ccccc1O | – | 15.8 µM (active) |
| O=C(CCc1ccccc1)Nc1cccc(-c2nnc(-c3ccco3)o2)c1 | – | 25.1 µM (active) |
| CC1(C)OC2CC(=O)OC[C@@]23C1CC(=O)[C@]1(C)C3CC[C@@]2(C)C(c3ccoc3)OC(=O)C3O[C@@]321 (some centres not stated) | 5.86% (inactive) | – |
| COCCn1c(=O)c(CCc2ccccc2)nc2cnc(N3CCNCC3)nc21 | -17.1% (inactive) | – |
| COCc1[nH]nc2c1C(C1C=CCCC1)C(C#N)=C(N)O2 (configuration not stated) | -18.5% (inactive) | – |
| CC1CC[C@@]23CCC4(C)[C@@]5(C)CCC6C(C)(C)C(O)CC[C@@]6(C)C5C=C[C@@]4(OC2=O)C3C1C (some centres not stated) | 10.4% (inactive) | – |
| CCCOC(=O)c1[nH]c2c(c1C)C(=O)CC(c1cc(OC)c(OC)c(OC)c1)C2 (configuration not stated) | – | 25.1 µM (active) |
| CC1=C(/C=C/C(C)=C/C=C/C(C)=C/C=C/C=C(C)/C=C/C=C(C)/C=C/C2=C(C)CCCC2(C)C)C(C)(C)CCC1 | 14.6% (inactive) | – |
| COc1ccc2c3c1OC1CC(O)C=C[C@@]31CCN(C)C2 (some centres not stated) | 14% (inactive) | – |
| N#CC1=C(N)OC2=C(C(=O)CCC2)C1C1CC=CCC1 (configuration not stated) | -8.42% (inactive) | – |
| Cc1ccnc(-n2sc3ccccc3c2=O)n1 | – | 39.8 µM (active) |
| CCCn1c(-c2ccc(F)cc2)nc2c(NCC3CCCN3CC)nc(C)nc21 (configuration not stated) | -24.4% (inactive) | – |
| CC(C)(O)CCC(O)[C@@](C)(O)C1CC[C@]2(O)C3=CC(=O)C4CC(O)C(O)C[C@]4(C)C3CC[C@]12C (some centres not stated) | -0.972% (inactive) | – |
| COc1ccc2[nH]cc(CCNc3nc(-c4cccc(NS(C)(=O)=O)c4)nc4ccccc34)c2c1 | -30.4% (inactive) | – |
| CCN1CCCC1CNc1ncnc2c1[nH]c1ccc(F)cc12 (configuration not stated) | -11.8% (inactive) | – |
| COC(=O)[C@@]1(Cc2ccc(OC)cc2)[C@H]2c3cc(C(=O)N4CCCC4)n(Cc4ccc(C(F)(F)F)nc4)c3C[C@H]2CN1C(=O)c1ccccc1 | 2.03% (inactive) | – |
| O=C(NC1CCCCC1)C1c2ccccc2C(=O)N1Cc1ccco1 (configuration not stated) | -23.9% (inactive) | – |
| Cc1ccnc(N2CCC(C(=O)NC3CCCCCC3)CC2)n1 | -0.296% (inactive) | – |
| CCOc1ccccc1-n1c(SCC(=O)NCc2ccco2)nnc1-c1ccncc1 | -1.62% (inactive) | – |
| O=C(CSc1nnc(-c2cccnc2)n1Cc1ccco1)c1ccc(Cl)c(Cl)c1 | 10.5% (inactive) | – |
| CC1(C)SC2C(NC(=O)COc3ccccc3)C(=O)N2C1C(=O)O (configuration not stated) | 5.65% (inactive) | – |
| Oc1c(CN2CCOCC2)ccc(CN2CCOCC2)c1O | -4.14% [at 11.5 µM] (inactive) | – |
